Assay results from the supplement of paper PMC11732987, “Enantioselective OTUD7B fragment discovery through chemoproteomics screening and high-throughput optimisation” (Communications Chemistry, 2025).

Columns and labels:
Assay in all cases: log2 ratio of Biotin-Ahx-Ub-VS probe labelling (fragment/DMSO); higher = less target engagement (more negative = stronger competition), active = hit call of the paper (q ≤ 0.05, log2 ratio ≤ -1)
Details in all cases: compound concentration: 200 uM; treatment time: 3 h
USP42 = molecular target: T1, USP42 (UniProt Q9H9J4)
T1 sequence (whole entry): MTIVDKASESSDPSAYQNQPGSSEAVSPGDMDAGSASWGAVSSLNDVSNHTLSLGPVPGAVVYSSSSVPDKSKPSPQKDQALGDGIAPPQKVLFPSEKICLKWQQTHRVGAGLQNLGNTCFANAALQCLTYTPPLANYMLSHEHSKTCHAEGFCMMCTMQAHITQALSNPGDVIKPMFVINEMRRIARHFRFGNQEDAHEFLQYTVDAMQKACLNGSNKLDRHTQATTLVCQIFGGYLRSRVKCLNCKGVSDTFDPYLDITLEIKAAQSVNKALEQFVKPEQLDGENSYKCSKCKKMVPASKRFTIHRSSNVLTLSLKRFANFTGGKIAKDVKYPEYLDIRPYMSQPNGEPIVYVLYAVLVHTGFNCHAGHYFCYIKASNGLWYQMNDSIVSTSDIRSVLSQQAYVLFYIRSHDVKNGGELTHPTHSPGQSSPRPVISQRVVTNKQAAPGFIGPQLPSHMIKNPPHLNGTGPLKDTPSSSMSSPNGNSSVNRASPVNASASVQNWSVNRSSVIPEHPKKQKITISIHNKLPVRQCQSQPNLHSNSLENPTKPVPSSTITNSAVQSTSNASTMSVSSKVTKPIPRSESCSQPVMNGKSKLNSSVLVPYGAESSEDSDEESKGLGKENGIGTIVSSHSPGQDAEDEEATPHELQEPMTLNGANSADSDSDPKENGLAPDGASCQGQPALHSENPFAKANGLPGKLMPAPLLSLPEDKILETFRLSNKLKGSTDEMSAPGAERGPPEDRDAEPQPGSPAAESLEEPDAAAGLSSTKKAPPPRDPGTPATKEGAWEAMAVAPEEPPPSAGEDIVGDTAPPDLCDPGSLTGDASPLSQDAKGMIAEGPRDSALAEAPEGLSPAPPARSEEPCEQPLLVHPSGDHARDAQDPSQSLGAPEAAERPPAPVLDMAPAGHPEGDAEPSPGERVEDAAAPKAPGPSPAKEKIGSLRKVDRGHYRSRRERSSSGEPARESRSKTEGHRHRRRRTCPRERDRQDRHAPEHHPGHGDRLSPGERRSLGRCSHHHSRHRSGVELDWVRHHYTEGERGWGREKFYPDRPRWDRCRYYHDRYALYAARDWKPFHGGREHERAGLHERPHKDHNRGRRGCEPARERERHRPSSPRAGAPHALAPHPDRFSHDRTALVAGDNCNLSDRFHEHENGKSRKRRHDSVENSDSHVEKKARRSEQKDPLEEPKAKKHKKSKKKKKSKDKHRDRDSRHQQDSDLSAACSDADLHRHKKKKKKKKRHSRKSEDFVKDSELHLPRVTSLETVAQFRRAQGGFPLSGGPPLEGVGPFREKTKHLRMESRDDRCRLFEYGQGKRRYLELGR
Method in brief: (§1)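 Values give the average log2 ratio of fragment to vehicle, assessed by unpaired t-test on global-median-normalised Spectronaut label-free quantities. Proteins needed ≥2 unique peptides. HEK293T lysate (495 µg per sample) was treated in triplicate with fragment at 200 µM or vehicle for 3 h and then with Biotin-Ahx-Ub-VS at 0.5 µM final for 1 h. Labelled DUBs were NeutrAvidin-enriched, digested and run by diaPASEF LC-MS/MS.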

USP46 = USP46 (UniProt P62068)
Method in brief: as §1

USP47 = molecular target: T2, USP47 (UniProt Q96K76)
T2 sequence (whole entry): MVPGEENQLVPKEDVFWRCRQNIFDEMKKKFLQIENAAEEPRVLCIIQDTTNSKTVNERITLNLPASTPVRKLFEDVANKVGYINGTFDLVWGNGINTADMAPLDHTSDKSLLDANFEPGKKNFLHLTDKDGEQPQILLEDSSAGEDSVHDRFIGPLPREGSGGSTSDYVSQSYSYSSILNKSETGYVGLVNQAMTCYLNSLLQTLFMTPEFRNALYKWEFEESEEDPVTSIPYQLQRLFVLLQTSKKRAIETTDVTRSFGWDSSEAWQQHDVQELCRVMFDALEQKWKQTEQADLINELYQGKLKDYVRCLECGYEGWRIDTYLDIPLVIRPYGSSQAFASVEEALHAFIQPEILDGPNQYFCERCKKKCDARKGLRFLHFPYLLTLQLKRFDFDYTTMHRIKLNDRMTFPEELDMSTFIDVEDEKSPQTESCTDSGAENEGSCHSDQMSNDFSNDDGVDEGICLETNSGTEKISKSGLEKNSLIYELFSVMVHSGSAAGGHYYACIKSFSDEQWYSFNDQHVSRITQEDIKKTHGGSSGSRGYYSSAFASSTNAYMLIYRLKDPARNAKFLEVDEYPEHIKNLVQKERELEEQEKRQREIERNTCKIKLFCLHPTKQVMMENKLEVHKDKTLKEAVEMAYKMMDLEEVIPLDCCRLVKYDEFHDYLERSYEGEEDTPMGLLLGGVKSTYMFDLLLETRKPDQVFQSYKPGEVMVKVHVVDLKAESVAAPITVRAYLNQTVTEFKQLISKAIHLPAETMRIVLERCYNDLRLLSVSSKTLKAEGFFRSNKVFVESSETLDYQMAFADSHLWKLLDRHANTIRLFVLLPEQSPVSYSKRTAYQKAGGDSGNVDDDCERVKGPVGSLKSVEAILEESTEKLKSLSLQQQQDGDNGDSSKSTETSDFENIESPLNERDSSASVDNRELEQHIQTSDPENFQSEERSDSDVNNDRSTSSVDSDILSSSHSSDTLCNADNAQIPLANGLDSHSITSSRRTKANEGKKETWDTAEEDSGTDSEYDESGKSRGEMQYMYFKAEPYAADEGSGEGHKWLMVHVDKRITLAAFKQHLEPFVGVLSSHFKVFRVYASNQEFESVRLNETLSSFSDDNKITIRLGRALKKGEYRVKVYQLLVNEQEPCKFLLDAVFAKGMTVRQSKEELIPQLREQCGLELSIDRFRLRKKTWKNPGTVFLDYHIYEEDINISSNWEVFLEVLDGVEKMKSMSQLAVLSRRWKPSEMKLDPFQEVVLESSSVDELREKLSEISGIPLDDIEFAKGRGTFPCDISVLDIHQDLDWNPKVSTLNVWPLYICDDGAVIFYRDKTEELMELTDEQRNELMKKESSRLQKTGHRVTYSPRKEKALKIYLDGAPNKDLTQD
Method in brief: as §1

USP48 = molecular target: T3, USP48 (UniProt Q86UV5)
T3 sequence (whole entry): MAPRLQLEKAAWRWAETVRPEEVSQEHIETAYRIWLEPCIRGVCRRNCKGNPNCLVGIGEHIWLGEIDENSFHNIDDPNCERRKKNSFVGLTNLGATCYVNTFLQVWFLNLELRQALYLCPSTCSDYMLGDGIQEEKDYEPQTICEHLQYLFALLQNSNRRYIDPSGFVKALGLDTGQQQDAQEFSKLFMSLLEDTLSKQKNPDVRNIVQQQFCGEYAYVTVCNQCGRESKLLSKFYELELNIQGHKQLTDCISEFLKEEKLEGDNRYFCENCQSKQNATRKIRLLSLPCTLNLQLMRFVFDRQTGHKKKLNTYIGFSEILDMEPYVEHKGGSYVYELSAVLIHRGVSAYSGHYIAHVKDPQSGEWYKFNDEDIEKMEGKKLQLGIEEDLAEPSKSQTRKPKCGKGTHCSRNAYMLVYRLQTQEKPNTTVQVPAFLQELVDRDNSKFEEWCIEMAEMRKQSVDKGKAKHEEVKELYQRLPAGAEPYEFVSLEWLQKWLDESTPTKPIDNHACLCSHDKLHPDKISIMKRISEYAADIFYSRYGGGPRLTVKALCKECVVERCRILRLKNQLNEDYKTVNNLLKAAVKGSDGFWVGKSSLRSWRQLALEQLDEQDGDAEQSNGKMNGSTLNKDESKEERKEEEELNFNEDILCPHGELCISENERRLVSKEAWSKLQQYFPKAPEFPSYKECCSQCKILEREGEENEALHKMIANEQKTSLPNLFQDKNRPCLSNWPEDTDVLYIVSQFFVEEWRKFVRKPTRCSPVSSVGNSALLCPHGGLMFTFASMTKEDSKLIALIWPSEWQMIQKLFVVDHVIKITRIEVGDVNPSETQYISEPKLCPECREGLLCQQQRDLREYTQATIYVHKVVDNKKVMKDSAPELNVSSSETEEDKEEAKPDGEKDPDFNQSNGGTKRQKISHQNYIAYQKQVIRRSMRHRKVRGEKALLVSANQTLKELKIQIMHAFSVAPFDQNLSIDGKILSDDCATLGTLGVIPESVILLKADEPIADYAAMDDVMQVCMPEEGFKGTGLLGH
Method in brief: as §1

USP5 = molecular target: T4, USP5 (UniProt P45974)
T4 sequence (whole entry): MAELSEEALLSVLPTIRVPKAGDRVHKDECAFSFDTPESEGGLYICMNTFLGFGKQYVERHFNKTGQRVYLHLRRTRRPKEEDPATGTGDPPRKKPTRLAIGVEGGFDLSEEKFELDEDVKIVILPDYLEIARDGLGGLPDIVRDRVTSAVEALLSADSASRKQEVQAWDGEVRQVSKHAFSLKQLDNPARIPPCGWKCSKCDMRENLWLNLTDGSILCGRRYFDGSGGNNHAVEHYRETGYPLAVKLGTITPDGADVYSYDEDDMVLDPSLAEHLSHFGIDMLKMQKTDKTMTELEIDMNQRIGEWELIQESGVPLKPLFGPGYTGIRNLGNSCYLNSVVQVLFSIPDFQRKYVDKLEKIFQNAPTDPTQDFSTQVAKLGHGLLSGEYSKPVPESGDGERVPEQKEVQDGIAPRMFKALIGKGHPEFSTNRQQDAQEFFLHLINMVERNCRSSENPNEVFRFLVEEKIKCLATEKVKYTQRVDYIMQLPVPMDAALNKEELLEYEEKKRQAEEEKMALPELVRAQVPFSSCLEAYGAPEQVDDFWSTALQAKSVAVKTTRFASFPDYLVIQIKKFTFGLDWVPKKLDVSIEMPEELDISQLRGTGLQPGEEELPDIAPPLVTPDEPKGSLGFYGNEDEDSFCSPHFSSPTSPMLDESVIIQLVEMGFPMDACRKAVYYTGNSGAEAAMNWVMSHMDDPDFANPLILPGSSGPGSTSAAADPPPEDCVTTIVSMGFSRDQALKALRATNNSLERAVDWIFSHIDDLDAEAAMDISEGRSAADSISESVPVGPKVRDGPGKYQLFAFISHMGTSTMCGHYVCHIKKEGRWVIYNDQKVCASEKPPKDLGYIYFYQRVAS
Method in brief: as §1

USP54 = USP54 (UniProt Q70EL1)
Method in brief: as §1

USP7 = USP7 (UniProt Q93009)
Method in brief: as §1

USP8 = molecular target: T5, USP8 (UniProt P40818)
T5 sequence (whole entry): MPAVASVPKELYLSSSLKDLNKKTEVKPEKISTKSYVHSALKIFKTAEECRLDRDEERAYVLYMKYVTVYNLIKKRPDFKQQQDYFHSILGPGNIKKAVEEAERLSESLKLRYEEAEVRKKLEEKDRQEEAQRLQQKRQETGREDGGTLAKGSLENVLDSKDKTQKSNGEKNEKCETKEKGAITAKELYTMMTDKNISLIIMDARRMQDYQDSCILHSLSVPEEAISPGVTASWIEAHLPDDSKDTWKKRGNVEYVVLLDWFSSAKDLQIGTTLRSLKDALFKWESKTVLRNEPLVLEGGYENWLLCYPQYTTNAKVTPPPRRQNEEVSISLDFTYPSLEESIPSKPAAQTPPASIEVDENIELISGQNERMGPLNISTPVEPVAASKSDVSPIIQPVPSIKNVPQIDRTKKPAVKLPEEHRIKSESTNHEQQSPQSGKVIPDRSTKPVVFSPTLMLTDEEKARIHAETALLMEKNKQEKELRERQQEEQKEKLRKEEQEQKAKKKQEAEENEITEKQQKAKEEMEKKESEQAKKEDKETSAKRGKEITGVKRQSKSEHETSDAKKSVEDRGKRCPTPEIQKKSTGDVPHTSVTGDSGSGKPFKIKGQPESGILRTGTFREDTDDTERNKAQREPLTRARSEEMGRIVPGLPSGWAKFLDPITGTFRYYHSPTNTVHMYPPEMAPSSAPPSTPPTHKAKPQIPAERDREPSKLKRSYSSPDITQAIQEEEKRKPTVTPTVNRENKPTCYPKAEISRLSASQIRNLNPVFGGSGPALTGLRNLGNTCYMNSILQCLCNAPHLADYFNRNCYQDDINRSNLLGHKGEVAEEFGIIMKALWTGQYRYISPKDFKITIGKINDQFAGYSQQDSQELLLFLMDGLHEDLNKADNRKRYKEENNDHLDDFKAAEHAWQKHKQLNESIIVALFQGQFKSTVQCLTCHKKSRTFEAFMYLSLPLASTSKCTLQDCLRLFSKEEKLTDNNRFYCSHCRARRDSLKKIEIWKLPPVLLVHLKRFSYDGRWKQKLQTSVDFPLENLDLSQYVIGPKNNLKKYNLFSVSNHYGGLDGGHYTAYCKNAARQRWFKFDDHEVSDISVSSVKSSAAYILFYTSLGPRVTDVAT
Method in brief: as §1

USP9X = USP9X (UniProt Q93008)
Method in brief: as §1

UniProt O00487 = molecular target: UniProt O00487
Method in brief: as §1

Measured: log2 ratio of Biotin-Ahx-Ub-VS probe labelling

Sequence of USP54 (Q70EL1 whole entry): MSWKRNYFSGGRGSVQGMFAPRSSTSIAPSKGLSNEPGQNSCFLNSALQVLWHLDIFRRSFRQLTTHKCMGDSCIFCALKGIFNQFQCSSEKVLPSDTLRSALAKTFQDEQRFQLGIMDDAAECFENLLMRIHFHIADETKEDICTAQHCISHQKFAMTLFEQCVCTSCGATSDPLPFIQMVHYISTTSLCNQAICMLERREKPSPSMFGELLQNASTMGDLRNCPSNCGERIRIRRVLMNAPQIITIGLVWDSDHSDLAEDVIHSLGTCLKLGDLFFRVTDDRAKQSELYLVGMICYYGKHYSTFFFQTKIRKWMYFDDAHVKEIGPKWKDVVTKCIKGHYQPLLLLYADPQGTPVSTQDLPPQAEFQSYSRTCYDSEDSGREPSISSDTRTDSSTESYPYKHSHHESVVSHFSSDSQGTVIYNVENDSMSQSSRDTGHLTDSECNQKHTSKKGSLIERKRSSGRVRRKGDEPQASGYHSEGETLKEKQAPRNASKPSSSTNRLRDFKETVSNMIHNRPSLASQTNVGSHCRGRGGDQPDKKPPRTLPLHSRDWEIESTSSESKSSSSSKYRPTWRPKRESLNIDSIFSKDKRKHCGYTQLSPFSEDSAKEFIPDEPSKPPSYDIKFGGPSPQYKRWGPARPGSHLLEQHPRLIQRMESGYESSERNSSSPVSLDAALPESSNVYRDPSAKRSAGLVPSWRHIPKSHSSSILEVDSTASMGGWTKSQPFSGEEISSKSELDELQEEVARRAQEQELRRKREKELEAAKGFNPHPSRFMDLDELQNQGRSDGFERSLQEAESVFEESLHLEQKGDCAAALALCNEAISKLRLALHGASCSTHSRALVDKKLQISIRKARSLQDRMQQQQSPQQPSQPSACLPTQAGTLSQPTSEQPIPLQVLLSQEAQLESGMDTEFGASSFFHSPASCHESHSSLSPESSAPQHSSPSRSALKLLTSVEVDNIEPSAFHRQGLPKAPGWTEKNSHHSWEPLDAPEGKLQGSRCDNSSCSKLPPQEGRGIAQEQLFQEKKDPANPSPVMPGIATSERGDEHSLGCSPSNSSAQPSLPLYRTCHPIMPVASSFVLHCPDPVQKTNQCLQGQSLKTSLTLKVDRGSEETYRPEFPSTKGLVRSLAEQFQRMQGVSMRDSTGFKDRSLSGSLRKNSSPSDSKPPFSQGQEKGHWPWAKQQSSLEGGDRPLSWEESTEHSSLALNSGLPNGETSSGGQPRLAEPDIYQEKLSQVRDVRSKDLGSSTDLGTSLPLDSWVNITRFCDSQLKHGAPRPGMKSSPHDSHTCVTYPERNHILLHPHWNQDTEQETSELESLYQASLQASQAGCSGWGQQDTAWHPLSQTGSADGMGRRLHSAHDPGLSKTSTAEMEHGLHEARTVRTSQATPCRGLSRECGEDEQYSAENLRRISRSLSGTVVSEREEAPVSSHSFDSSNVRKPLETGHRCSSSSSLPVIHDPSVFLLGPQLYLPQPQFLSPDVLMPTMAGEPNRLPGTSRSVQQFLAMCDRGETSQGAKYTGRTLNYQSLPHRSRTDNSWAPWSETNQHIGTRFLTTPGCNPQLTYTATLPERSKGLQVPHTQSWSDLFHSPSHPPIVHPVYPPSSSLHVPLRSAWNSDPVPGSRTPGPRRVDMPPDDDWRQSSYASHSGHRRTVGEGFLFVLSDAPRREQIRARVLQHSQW
Sequence of USP9X (Q93008 whole entry): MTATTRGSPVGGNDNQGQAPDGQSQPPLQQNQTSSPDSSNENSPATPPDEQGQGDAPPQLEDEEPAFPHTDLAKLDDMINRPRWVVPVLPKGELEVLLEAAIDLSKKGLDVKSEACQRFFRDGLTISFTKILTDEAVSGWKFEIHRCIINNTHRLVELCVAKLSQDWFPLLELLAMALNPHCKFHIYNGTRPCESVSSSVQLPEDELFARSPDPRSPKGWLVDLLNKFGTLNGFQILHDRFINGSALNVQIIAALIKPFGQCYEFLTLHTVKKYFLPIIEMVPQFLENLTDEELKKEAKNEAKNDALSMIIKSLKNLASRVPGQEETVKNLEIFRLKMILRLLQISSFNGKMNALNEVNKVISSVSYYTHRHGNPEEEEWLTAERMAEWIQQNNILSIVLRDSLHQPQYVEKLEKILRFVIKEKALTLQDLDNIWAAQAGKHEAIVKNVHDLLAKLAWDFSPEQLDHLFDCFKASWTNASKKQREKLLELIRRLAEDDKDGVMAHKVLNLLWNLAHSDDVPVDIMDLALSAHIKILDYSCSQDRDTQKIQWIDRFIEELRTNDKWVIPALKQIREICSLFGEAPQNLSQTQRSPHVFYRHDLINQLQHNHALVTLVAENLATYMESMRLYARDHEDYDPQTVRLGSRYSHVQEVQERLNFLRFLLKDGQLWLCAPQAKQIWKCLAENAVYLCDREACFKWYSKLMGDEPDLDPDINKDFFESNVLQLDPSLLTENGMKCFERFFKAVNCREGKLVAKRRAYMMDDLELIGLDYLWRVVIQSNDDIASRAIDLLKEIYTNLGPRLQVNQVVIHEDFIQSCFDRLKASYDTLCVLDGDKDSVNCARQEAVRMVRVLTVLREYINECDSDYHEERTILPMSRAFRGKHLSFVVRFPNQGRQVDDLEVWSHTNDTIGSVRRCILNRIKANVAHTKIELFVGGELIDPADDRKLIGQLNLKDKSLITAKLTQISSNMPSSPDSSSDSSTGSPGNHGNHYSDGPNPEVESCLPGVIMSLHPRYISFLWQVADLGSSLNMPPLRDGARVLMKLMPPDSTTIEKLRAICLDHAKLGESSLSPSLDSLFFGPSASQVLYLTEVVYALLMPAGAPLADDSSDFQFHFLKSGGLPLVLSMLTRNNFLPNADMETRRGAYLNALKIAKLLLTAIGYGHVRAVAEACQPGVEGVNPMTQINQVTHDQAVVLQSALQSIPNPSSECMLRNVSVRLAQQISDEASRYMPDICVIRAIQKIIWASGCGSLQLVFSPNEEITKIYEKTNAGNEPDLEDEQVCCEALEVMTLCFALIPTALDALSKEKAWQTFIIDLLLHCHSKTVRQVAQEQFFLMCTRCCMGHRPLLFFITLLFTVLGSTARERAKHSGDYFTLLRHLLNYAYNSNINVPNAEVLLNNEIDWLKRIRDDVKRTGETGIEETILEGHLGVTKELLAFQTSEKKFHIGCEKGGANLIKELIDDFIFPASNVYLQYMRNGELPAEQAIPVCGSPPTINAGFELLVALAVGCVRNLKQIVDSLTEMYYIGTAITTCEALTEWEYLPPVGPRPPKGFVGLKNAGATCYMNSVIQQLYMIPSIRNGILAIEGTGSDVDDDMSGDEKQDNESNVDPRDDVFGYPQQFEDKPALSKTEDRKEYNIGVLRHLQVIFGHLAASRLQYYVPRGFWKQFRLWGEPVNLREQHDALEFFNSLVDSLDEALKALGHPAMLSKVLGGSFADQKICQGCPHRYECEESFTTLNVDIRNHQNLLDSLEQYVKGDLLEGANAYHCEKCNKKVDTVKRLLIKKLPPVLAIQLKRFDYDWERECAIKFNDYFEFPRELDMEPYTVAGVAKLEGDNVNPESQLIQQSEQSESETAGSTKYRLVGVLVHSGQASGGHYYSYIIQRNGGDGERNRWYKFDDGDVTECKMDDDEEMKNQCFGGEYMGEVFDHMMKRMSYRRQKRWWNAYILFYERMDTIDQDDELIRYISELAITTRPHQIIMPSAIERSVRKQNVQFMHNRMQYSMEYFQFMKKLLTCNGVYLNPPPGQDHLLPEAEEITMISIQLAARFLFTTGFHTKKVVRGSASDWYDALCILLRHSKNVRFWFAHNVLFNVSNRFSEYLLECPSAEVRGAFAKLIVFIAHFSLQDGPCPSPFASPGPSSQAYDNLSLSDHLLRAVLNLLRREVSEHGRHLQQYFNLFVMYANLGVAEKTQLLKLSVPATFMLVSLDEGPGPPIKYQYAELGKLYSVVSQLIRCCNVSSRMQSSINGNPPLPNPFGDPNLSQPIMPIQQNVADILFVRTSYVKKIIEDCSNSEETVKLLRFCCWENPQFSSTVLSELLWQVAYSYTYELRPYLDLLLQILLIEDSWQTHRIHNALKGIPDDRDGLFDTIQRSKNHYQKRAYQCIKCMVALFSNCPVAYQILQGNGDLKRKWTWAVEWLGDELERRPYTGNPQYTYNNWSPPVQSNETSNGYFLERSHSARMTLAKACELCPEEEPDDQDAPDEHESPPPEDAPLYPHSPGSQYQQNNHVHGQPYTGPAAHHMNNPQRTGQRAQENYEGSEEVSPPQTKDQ
Sequence of USP46 (P62068 whole entry): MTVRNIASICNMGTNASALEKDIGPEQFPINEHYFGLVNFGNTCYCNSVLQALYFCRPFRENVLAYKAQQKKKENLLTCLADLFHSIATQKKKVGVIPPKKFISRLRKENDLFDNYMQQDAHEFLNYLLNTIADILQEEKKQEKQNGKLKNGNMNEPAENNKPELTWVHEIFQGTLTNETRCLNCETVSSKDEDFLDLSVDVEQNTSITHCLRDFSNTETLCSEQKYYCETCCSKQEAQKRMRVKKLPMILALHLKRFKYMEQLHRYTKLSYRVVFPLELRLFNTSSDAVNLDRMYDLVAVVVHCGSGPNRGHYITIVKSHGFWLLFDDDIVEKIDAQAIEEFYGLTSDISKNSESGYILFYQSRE
Sequence of UniProt O00487 (O00487 whole entry): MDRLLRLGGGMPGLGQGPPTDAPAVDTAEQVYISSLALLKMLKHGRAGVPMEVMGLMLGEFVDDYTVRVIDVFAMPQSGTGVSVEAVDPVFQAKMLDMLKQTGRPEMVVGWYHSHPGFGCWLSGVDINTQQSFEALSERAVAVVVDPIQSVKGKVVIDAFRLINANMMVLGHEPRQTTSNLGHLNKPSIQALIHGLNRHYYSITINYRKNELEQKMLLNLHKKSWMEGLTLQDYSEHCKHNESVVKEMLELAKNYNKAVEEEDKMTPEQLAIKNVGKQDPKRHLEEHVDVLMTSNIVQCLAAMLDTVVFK

Cc1cccc(N(CCC#N)C(=O)CCl)c1C
inactive: USP42 0.0225 | USP46 0.0197 | USP47 -0.354 | USP48 -0.0383 | USP5 0.289 | USP54 0.431 | USP7 -0.47 | USP8 0.0891 | USP9X 0.0273 | UniProt O00487 0.0621

Cc1cc(NC(=O)CCl)n(-c2ccccc2)n1
inactive: USP42 0.45 | USP46 -0.023 | USP47 -0.584 | USP48 0.128 | USP5 -0.00592 | USP54 -0.0011 | USP7 -0.0104 | USP8 -0.118 | USP9X 0.0409 | UniProt O00487 -0.0689

CN(C(=O)CCl)c1nc2ccccc2s1
inactive: USP42 0.236 | USP46 -0.305 | USP47 -0.107 | USP48 -0.574 | USP5 -0.191 | USP54 -0.996 | USP7 -0.566 | USP8 -0.0186 | USP9X -0.325 | UniProt O00487 -0.00105

O=C(CCl)NCCc1ccc2c(c1)OCCO2
inactive: USP42 0.217 | USP46 0.147 | USP47 0.109 | USP48 -0.413 | USP5 -0.336 | USP54 0.647 | USP7 -0.433 | USP8 0.0104 | USP9X -0.26 | UniProt O00487 -0.093
